Measured values: PubChem BioAssay (Tox21)
Values joined by “and” are separate entries in the source; they are usually repeats but may differ in a detail not shown here. Identical values can stand only once. Records with an inconclusive call do not appear. Where a structure was tested more than once in an assay, its records may differ in their call. Active and inactive are the calls of the source. Unless noted, calls follow the shape of the dose curve; as a rule, active = well fitted curve in the direction sought with a large enough effect in the repeat runs; inconclusive = weak or mixed curves; inactive = no such curve, though single readings can be large; an effect the other way counts as inactive or inconclusive.

Key:
[1] = qHTS assay to identify small molecule agonists of the hypoxia (HIF-1) signaling pathway - cell viability counter screen (AID 1224844; calls by dose curve; also: nearly all actives have a fitted effect of over 50% in size; also: potency is read from the fitted curve at half-maximal effect)
Outline: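 Tox21 10K compounds were added to HRE-bla ME-180 cells (0.5% dialyzed FBS) and incubated 17 hrs at 37C; ATP-based CellTiter-Glo luminescence then reported cell viability in the same wells.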

[2] = qHTS assay to identify small molecule agonists of the hypoxia (HIF-1) signaling pathway (AID 1224846; active = well fitted activation curve with a large enough effect in the signal ratio in the repeat runs, not every such curve was filed as active; the % refers to the signal ratio; also: % is scaled to controls: 0 for no effect and ±100 for the full control effect)
Outline: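 Steps: seed ME-180 HRE-bla cells (2,000/well, 0.5% dialyzed FBS); incubate 5 hrs at 37C; pin-transfer compounds or DMSO; incubate 17 hrs; add LiveBLAzer B/G substrate CCF4-AM; measure reporter activation by FRET.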

[3] = qHTS assay to identify small molecule agonists of H2AX - cell viability counter screen (AID 1224847; calls by dose curve; also: nearly all actives have a fitted effect of over 30% in size; also: potency is read from the fitted curve at half-maximal effect)
Outline: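 Viability of CHO-K1 (wild type) cells after 3 hr compound exposure was measured by CellTiter-Glo luminescence.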

[4] = qHTS assay to identify small molecule agonists of the estrogen related receptor (ERR) signaling pathway from Tox21 library (AID 1224849; calls by dose curve; also: % is scaled to controls: 0 for no effect and ±100 for the full control effect; nearly all actives have a fitted effect of over 15% in size); settings: ERR reporter cell line, ONE-Glo luciferase, 18 h; at 92.4 µM (top of the series)
Outline: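 Agonist signal is luciferase luminescence from an ERR reporter cell line treated 18 h at 37 C with DMSO-dissolved compounds, read 30 min after ONE-Glo addition at room temperature.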

[5] = qHTS RealTime-Glo MT Cell Viability Assay in HepG2 cells - 24 hour (AID 1224867); also: % is scaled to controls: 0 for no effect and ±100 for the full control effect; nearly all actives have a fitted effect of over 50% in size
Outline: (§1)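 HepG2 suspension premixed with RealTime-Glo reagents is plated at 600 cells per well and left 5 h at 37 C/5% CO2. Compounds in DMSO then go in, and bioluminescence reflecting viable cell number is recorded over 40 h.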

[6] = qHTS RealTime-Glo MT Cell Viability Assay in HEK293 cells - 32 hour (AID 1224868); also: nearly all actives have a fitted effect of over 50% in size; also: potency is read from the fitted curve at half-maximal effect
Outline: (§2)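 Reads taken at 0, 8, 16, 24, 32 and 40 h from the same wells. HEK293 cells (600/well) carried RealTime-Glo reagents from seeding, with compound added after a 5 h settle at 37 C.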

[7] = A CellTox Green Cytotoxicity Assay to monitor cytotoxicity in HEK293 cells - 0 hour (AID 1224869); also: nearly all actives have a fitted effect of over 50% in size; also: potency is read from the fitted curve at half-maximal effect; as to Cytotoxicity: % is scaled to controls: 0 for no effect and ±100 for the full control effect
Outline: (§3)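 Cytotoxicity was tracked continuously in HEK293 cells by a DNA-binding dye excluded from viable cells. Compounds were transferred in DMSO 5 h after seeding; fluorescence was recorded at intervals up to 40 h.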

[8] = qHTS RealTime-Glo MT Cell Viability Assay in HepG2 cells - 40 hour (AID 1224870)
Outline: (§4)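 HepG2 cells mixed with RealTime-Glo MT reagents (NanoLuc plus cell-permeant prosubstrate) were seeded at 600 cells/well, incubated 5 h at 37 C/5% CO2, then pinned with compounds in DMSO; nonlytic luminescence tracked viability during 40 h treatment.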

[9] = A CellTox Green Cytotoxicity Assay to monitor cytotoxicity in HEK293 cells - 40 hour (AID 1224871); also: nearly all actives have a fitted effect of over 45% in size; also: potency is read from the fitted curve at half-maximal effect
Outline: as §3

[10] = qHTS RealTime-Glo MT Cell Viability Assay in HepG2 cells - 8 hour (AID 1224873); also: % is scaled to controls: 0 for no effect and ±100 for the full control effect; nearly all actives have a fitted effect of over 55% in size
Outline: as §4

[11] = qHTS RealTime-Glo MT Cell Viability Assay in HEK293 cells - 40 hour (AID 1224874); settings: RealTime-Glo luminescence; max response: stronger effect = lower value; also: nearly all actives have a fitted effect of over 50% in size; also: potency is read from the fitted curve at half-maximal effect; as to max response: % is scaled to controls: 0 for no effect and ±100 for the full control effect
Outline: (§5)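 Nonlytic bioluminescent viability monitoring. HEK293 at 600 cells/well with reagent; 5 h settle; compound transfer by pintool; plates held at 37 C and read at set time points.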

[12] = A CellTox Green Cytotoxicity Assay to monitor cytotoxicity in HEK293 cells - 24 hour (AID 1224875); also: % is scaled to controls: 0 for no effect and ±100 for the full control effect; nearly all actives have a fitted effect of over 45% in size
Outline: as §3

[13] = A CellTox Green Cytotoxicity Assay to monitor cytotoxicity in HepG2 cells - 16 hour (AID 1224876); also: nearly all actives have a fitted effect of over 45% in size; also: potency is read from the fitted curve at half-maximal effect
Outline: (§6)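 Real-time, homogeneous cytotoxicity readout: dead-cell DNA staining by CellTox Green in HepG2 monolayers, fluorescence measured at timed intervals up to 40 h of continuous compound exposure.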

[14] = qHTS RealTime-Glo MT Cell Viability Assay in HepG2 cells - 32 hour (AID 1224877); also: % is scaled to controls: 0 for no effect and ±100 for the full control effect; nearly all actives have a fitted effect of over 55% in size
Outline: as §1

[15] = A CellTox Green Cytotoxicity Assay to monitor cytotoxicity in HepG2 cells - 24 hour (AID 1224878); also: nearly all actives have a fitted effect of over 45% in size; also: potency is read from the fitted curve at half-maximal effect; as to Cytotoxicity: % is scaled to controls: 0 for no effect and ±100 for the full control effect
Outline: as §6

[16] = A CellTox Green Cytotoxicity Assay to monitor cytotoxicity in HepG2 cells - 40 hour (AID 1224879); also: nearly all actives have a fitted effect of over 40% in size; also: potency is read from the fitted curve at half-maximal effect
Outline: as §6

[17] = qHTS RealTime-Glo MT Cell Viability Assay in HEK293 cells - 0 hour (AID 1224880)
Outline: as §5

[18] = qHTS RealTime-Glo MT Cell Viability Assay in HEK293 cells - 16 hour (AID 1224872); also: nearly all actives have a fitted effect of over 50% in size; also: potency is read from the fitted curve at half-maximal effect
Outline: as §2

[19] = qHTS assay to identify small molecule agonists of H2AX (AID 1224845; active = well fitted activation curve with a large enough effect in the signal ratio in the repeat runs, not every such curve was filed as active; the % refers to the signal ratio; also: potency is read from the fitted curve at half-maximal effect)
Outline: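 Wild-type CHO-K1 cells plated overnight, then exposed 3 hr at 37C to compounds at 15 concentrations (0.76% DMSO). Lysed, then HTRF anti-pH2AX(S139)-cryptate/anti-H2AX-d2 detection after 24 hr at room temperature; emissions 665 and 620 nm.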

[20] = qHTS assay to identify small molecule antagonists of the estrogen related receptor (ERR) signaling pathway from Tox21 library (AID 1224848)
Outline: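 Cells: ERR line, 2,000/well; 6 h preincubation 37 C/5% CO2. Cpd in DMSO via pin tool; 18 h, 37 C. ONE-Glo, 30 min RT, luminescence.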

O=[N+]([O-])c1ccc(Nc2ccccc2)cc1
active: Potency [3] 80 µM | Potency [6] 24.7 µM and 19.5 µM | Potency [11] 27.8 µM and 21.9 µM
inactive: Potency [1] | outcome [2] | activity change, positive = activation [4] -30.2% and -27.4% | Potency [5] | Potency [7] | Potency [8] | Potency [9] | Potency [10] | Potency [12] | Potency [13] | Potency [14] | Potency [15] | Potency [16] | Potency [17]

C[C@]12CCC(=O)C=C1CC[C@@H]1[C@@H]2CC[C@@]2(C)[C@H]1CC[C@]2(C)O
22.1 µM (active) and inactive: Potency [13]
active: Potency [6] 22.1 µM | Potency [18] 19.7 µM | Potency [11] 19.7 µM | Potency [15] 35 µM | Potency [16] 19.7 µM and 23.9 µM
44 µM (active) and inactive: Potency [7]
71.9 µM (active) and inactive: Potency [3]
inactive: Potency [1] | outcome [2] | Potency [5] | Potency [8] | Potency [10] | Potency [14] | Potency [17]

OCCOCCO
inactive: Potency [1] | Potency [19] | outcome [2] | Potency [5] | Potency [6] | Potency [7] | Potency [8] | Potency [18] | Potency [10] | max response [11] -1.92% and 3.49% | Potency [12] | Potency [13] | Potency [14] | Potency [15] | Potency [16] | Potency [17]

CCCCCCCCCc1ccc(O)cc1
active: Potency [1] 39.3 µM and 54.9 µM | Potency [19] 102 µM and 101 µM | Potency [3] 90.7 µM and 101 µM | Potency [6] 9.87 µM and 5.49 µM | Potency [18] 6.99 µM and 4.36 µM | Potency [11] 11.1 µM and 6.92 µM | Potency [13] 39.3 µM | Potency [15] 44.1 µM and 38.9 µM | Potency [16] 24.8 µM
44.1 µM (active) and inactive: Potency [9]
inactive: Potency [5] | Potency [7] | Potency [8] | Potency [10] | Potency [14] | Potency [17]

CC(C)=CC1C(C(=O)OCN2C(=O)C3=C(CCCC3)C2=O)C1(C)C (stereo not drawn)
inactive: Potency [1] | Potency [19] | outcome [2] | Potency [5] | Potency [6] | Potency [7] | Potency [8] | Potency [18] | Potency [10] | max response [11] 2.99% | Potency [12] | Potency [13] | Potency [14] | Potency [15] | Potency [16] | Potency [17]

c1ccc(C2CO2)cc1 (stereo not drawn)
inactive: Potency [1] | Potency [19] | outcome [2] | Potency [5] | Potency [6] | Potency [7] | Potency [8] | Potency [18] | Potency [10] | Potency [12] | Potency [13] | Potency [14] | Potency [15] | Potency [16] | Potency [17]

CC(C)(c1ccc(OCC2CO2)cc1)c1ccc(OCC2CO2)cc1 (stereo not drawn)
active: Potency [20] 61.9 µM
inactive: Potency [19] | outcome [2] | activity change, positive = activation [4] -61.1% and -21.3% | Potency [5] | Potency [6] | Potency [7] | Potency [8] | Potency [9] | Potency [18] | Potency [10] | max response [11] -0.153% | Potency [12] | Potency [13] | Potency [14] | Potency [15] | Potency [16] | Potency [17]

CCCCCCCCCCCCCl
inactive and 24.5 µM (active): Potency [7]
inactive and 12.3 µM (active): Potency [15] | Potency [16]
inactive and 13.8 µM (active): Potency [13]
inactive: Potency [1] | Potency [19] | outcome [2] | Potency [5] | Potency [6] | Potency [8] | Potency [18] | Potency [10] | max response [11] 0% and 16.5% | Potency [14] | Potency [17]

CC[n+]1c(-c2ccccc2)c2cc(N)ccc2c2ccc(N)cc21
inactive: Potency [7] | Potency [8] | Potency [9] | Potency [10] | Potency [12] | Potency [13] | Potency [15] | Potency [16] | Potency [17]
21.8 µM (active) and inactive: Potency [1]
active: Potency [6] 4.34 µM and 5.35 µM

CC1CC(=O)O1 (stereo not drawn)
inactive: Potency [1] | Potency [19] | outcome [2] | Potency [5] | Potency [6] | Potency [7] | Potency [8] | Potency [10] | Potency [12] | Potency [13] | Potency [14] | Potency [15] | Potency [16] | Potency [17]
